The text below walks through data of PubChem BioAssay (NCI).

Holding throughout (experiment): NCI-60 one-dose screen, 48 h (100 = growth as untreated, 0 = no growth, -100 = all killed)
For one test, the system named is HCT-15 colon. To be noted: 10 µM unless noted.
A further test concerns HT29 colon. To be noted: 10 µM unless noted.
Another test has as its system SNB-19 CNS. To be noted: 10 µM unless noted.
Another test concerns U251 CNS. As to conditions: 10 µM unless noted.
The subject of the next test is PC-3 prostate. As to conditions: 10 µM unless noted.
In a further test the test system is SK-MEL-5 melanoma. As to conditions: 10 µM unless noted.
Another test deals with UACC-62 melanoma. To be noted: 10 µM unless noted.
The next test concerns LOX IMVI melanoma. As to conditions: 10 µM unless noted.
Another test has as its system SK-MEL-28 melanoma. To be noted: 10 µM unless noted.
In the next test the test system is SK-MEL-2 melanoma. As to conditions: 10 µM unless noted.
The next test has as its system EKVX NSCLC. To be noted: 10 µM unless noted.
Another test relates to SN12C renal. As to conditions: 10 µM unless noted.
The test system of a further test is UO-31 renal. As to conditions: 10 µM unless noted.
The next test relates to TK-10 renal. As to conditions: 10 µM unless noted.
Another test deals with CAKI-1 renal. As to conditions: 10 µM.
In a further test the test system is A498 renal. As to conditions: 10 µM unless noted.
Another test relates to CCRF-CEM leukemia. As to conditions: 10 µM unless noted.
For another test, the system named is MOLT-4 leukemia. As to conditions: 10 µM unless noted.
The next test relates to ACHN renal. As to conditions: 10 µM unless noted.

Compounds without any hit were thinned out: in the full panel of roughly 83,000, 20% have a hit.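 Assay: single dose, 48 h. Readout: percent growth (0 = no net growth; negative = cell death). Active: <10.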 Values without a mark were called inactive. The source made the active and inactive calls.

As to `CCOC(=O)c1nn(-c2ccc(C)cc2)c(=O)c2c(N)c(C#N)c(-c3ccc(OC)cc3)cc12`, the growth in the test with HCT-15 colon was 99.2%; in the test with HT29 colon, 99.4%; in the test on SNB-19 CNS, 91.3%; in the test on U251 CNS, 103%; with PC-3 prostate, 94.8%; in the test on SK-MEL-5 melanoma, 99.9%. For the same compound, the growth in the test on UACC-62 melanoma is 94.9%; in the test on LOX IMVI melanoma, 95.5%; in the test on SK-MEL-28 melanoma, 100%; in the test with SK-MEL-2 melanoma, 95.1%; in the test on EKVX NSCLC it was 84.7%; in the test with SN12C renal it was 85.6%. The growth with UO-31 renal was 80.5%; with TK-10 renal, 125%; in the test on CAKI-1 renal, 92%; with A498 renal it was 118%; with CCRF-CEM leukemia it was 103%; in the test on MOLT-4 leukemia, 114%.
Turning to `Cc1occc1-c1nc2s/c(=C\c3cn(-c4ccccc4)nc3-c3ccccc3)c(=O)n2n1`, the growth with HCT-15 colon is 99.2%; in the test on HT29 colon it was 101%; in the test on SNB-19 CNS, 96.8%; with U251 CNS it was 97.1%; with PC-3 prostate it was 90.6%; in the test on SK-MEL-5 melanoma it was 92.4%. In addition, the growth was 92.1% in the test with UACC-62 melanoma; 103% with LOX IMVI melanoma; 101% in the test with SK-MEL-28 melanoma; 99.9% with SK-MEL-2 melanoma; 99.4% with EKVX NSCLC; 89.3% with SN12C renal. Moreover, the growth is 90.5% in the test with UO-31 renal; 106% in the test with TK-10 renal; 108% in the test on ACHN renal; 89.2% in the test with CAKI-1 renal; 92.9% in the test with A498 renal; 107% in the test on MOLT-4 leukemia.
For `COc1ccc(Cn2cc3c(c2-c2cc(OC)c(OC)c(OC)c2)CCCc2cnoc2-3)cc1N`, the growth was 26.8% in the test with HCT-15 colon; 14.6% in the test on HT29 colon; 28.7% with SNB-19 CNS; 32.6% in the test on U251 CNS; 35.5% in the test with PC-3 prostate; 23.1% in the test with SK-MEL-5 melanoma. The growth in the test on UACC-62 melanoma is 41.5%; in the test with LOX IMVI melanoma, 45.1%; with SK-MEL-28 melanoma, 65.9%; in the test on SK-MEL-2 melanoma, 55.4%; in the test on EKVX NSCLC it was 46.6%; in the test on SN12C renal it was 40.5%. In addition, the growth was 38.2% in the test on UO-31 renal; 78.9% with TK-10 renal; 40.1% in the test with ACHN renal; 31.5% in the test with CAKI-1 renal; 15.5% in the test on CCRF-CEM leukemia; 17.4% in the test with MOLT-4 leukemia.
As to `Oc1ccc(-c2nnc(SCc3ccc(O)c4ncccc34)o2)cc1`, the growth is 7.43% (active) with HCT-15 colon; 24% in the test with HT29 colon; 12.8% in the test on SNB-19 CNS; 13.2% in the test on U251 CNS; 9.97% (active) in the test on PC-3 prostate; -17.1% (active) in the test on SK-MEL-5 melanoma. Also, the growth in the test with UACC-62 melanoma is -12.7% (active); with LOX IMVI melanoma it was 7.94% (active); in the test with SK-MEL-28 melanoma it was 22.7%; in the test on SK-MEL-2 melanoma it was 17%; in the test with EKVX NSCLC, 15.6%; with SN12C renal it was 6.09% (active). Further, the growth was -5.74% (active) in the test on UO-31 renal; 13.6% in the test with TK-10 renal; 3.35% (active) in the test with CAKI-1 renal; -8.21% (active) with A498 renal; 12.1% with CCRF-CEM leukemia; 16.5% in the test on MOLT-4 leukemia.
As to `COc1ccc(-c2cc(-c3cccc4ccccc34)n3c(n2)nc2ccccc23)cc1OC`, the growth in the test with HCT-15 colon is 27.4%; in the test on HT29 colon it was 21.5%; in the test on SNB-19 CNS it was 16.7%; in the test on U251 CNS, 20.4%; in the test on PC-3 prostate it was 30.8%; with SK-MEL-5 melanoma, 17.9%. Also, the growth with UACC-62 melanoma was 20%; in the test with LOX IMVI melanoma, 30.9%; in the test on SK-MEL-28 melanoma, 51.5%; in the test on SK-MEL-2 melanoma, 98.2%; in the test with EKVX NSCLC, 69.2%; in the test with SN12C renal it was 10.9%. Moreover, the growth in the test with UO-31 renal is 29.4%; in the test with TK-10 renal it was 53.1%; in the test with ACHN renal, 8.14% (active); with CAKI-1 renal it was 17.3%; in the test with A498 renal, 38%; in the test with MOLT-4 leukemia, 7.55% (active).
With `COc1cc(/C=N/n2cnc3oc(-c4ccccc4)cc3c2=N)cc(CN2CCOCC2)c1O`, the growth in the test on HCT-15 colon was 27.9%; in the test with HT29 colon, 60.3%; with SNB-19 CNS, 101%; with U251 CNS it was 53.7%; in the test on PC-3 prostate, 64.6%; with SK-MEL-5 melanoma, 62.3%. For the same compound, the growth with UACC-62 melanoma is 62.5%; in the test with LOX IMVI melanoma, 8.3% (active); with SK-MEL-28 melanoma it was 78.3%; in the test with SK-MEL-2 melanoma it was 104%; in the test with EKVX NSCLC, 89.9%; in the test on SN12C renal it was 72.4%. In addition, the growth is 74% in the test on UO-31 renal; 102% with TK-10 renal; 28% in the test with ACHN renal; 43.7% with CAKI-1 renal; 53.8% with A498 renal; 26.2% in the test with CCRF-CEM leukemia. Further, in the test with MOLT-4 leukemia, the growth was 52.9%.
On to `CCOC(=O)c1c(NCC(=O)Nc2ccc(Br)cc2)sc2c1CCCC2`, for which the growth was -14.2% (active) in the test with HCT-15 colon; 25.7% in the test on HT29 colon; 56.7% with SNB-19 CNS; -6.08% (active) in the test on U251 CNS; 55% in the test with PC-3 prostate; 39.8% with SK-MEL-5 melanoma. Moreover, the growth with UACC-62 melanoma is 46.9%; in the test with LOX IMVI melanoma, 4.11% (active); in the test with SK-MEL-28 melanoma, 67.6%; in the test with SK-MEL-2 melanoma, 68.7%; in the test with EKVX NSCLC it was 76%; with SN12C renal, 18.2%. Also, the growth with UO-31 renal is 54.3%; with TK-10 renal, 81.4%; with ACHN renal it was 14.8%; in the test with CAKI-1 renal it was 27%; in the test with CCRF-CEM leukemia, 18.2%; in the test on MOLT-4 leukemia, 16.8%.
Take `O=[N+]([O-])c1ccc(-c2nnc(SCc3ccc(O)c4ncccc34)n2-c2ccccc2)cc1`: the growth with HCT-15 colon is 19.2%; in the test with HT29 colon, 65.8%; in the test on SNB-19 CNS, 14.4%; with U251 CNS, 14%; in the test with PC-3 prostate it was 21%; with SK-MEL-5 melanoma it was 1.12% (active). Further, the growth was 27.7% in the test with UACC-62 melanoma; -19.9% (active) with LOX IMVI melanoma; 43.4% in the test with SK-MEL-28 melanoma; 13.8% in the test with SK-MEL-2 melanoma; 40.5% in the test with EKVX NSCLC; 9.69% (active) with SN12C renal. In addition, the growth with UO-31 renal is 7.34% (active); in the test on TK-10 renal, 79.3%; in the test with ACHN renal it was 29.3%; in the test with CAKI-1 renal it was 30.1%; in the test on A498 renal, 70.8%; in the test on CCRF-CEM leukemia, 21%. The growth in the test on MOLT-4 leukemia was 43.2%.
